Results filed as inconclusive are left out. A number with no mark means an inactive call. Activity calls are given as the source filed them. Calls follow the shape of the full dose curve.
Assay: qHTS assay for small molecule agonists of the p53 signaling pathway - cell viability (AID 651633); also: nearly all actives have a fitted effect of over 30% in size;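 as to activity change, negative = cytotoxicity: p53RE-bla HCT reporter cells with a stable beta-lactamase p53 reporter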
Details: p53RE-bla HCT-116 viability, ATP luminescence, 16 h; series mostly up to 83.3 µM; activity change, negative = cytotoxicity: at the top concentration
Excerpt: National Center for Advancing Translational Sciences [NCATS]
NIH Chemical Genomics Center [NCGC]
U.S. Environmental Protection Agency [EPA]
National Institutes of Environmental Health Sciences [NIEHS]
National Toxicology Program [NTP]
U.S. Food and Drug Administration [FDA]
p53, a tumor suppressor protein, is activated following cellular insult, including DNA damage and other cellular stresses. The activation of p53 regulates cell fate by inducing DNA repair, cell cycle arrest, apoptosis, or cellular senescence. The activation of p53, therefore, is a good indicator of DNA damage and other cellular stresses. […] The activation of the reporter gene under culture conditions can be detected by fluorescence intensity. This cell line was used to screen the Tox21 compound library in a 1536-well plate format and to identify agonists that activate the p53 signaling pathway.
Tox21 Assay Protocol Summary:
The p53RE-bla cells were dispensed at 4,000 cells/5 ul/well in 1536-well black wall/clear bottom plates using a Multidrop dispenser. After the assay plates were incubated at a 37 C/5% CO2 incubator for 5 hours, 23 nL of compounds dissolved in DMSO, positive controls or DMSO only was transferred to the assay plate by a pin tool. The plates were incubated at 37 C for 16 hours. After 1 uL of LiveBLAzerTM B/G FRET substrate was added using a Flying Reagent Dispenser, the plates were incubated at room temperature for 2 hours, and fluorescence intensity was measured by an Envision plate reader.
For cell viability readout that measures cytotoxicity, 4 ul/well of CellTiter-Glo reagent was added into the assay plates using a Flying Reagent Dispenser. After 30 min incubation at room temperature, the luminescence intensity in the plates was measured using a ViewLux plate reader.
% is scaled to controls: 0 for no effect and ±100 for the full control effect; potency is read from the fitted curve at half-maximal effect.

Compound	activity change, negative = cytotoxicity	Potency
Cn1sccc1=O	14.6%	–
CCCOc1ccc2nc(NC(=O)OC)[nH]c2c1	13.4%	–
CCOC(=O)CC(C)C	9.78%	–
O=C(O)C1CCC(C(=O)O)CC1 (stereo not given)	12.4%	–
Cc1ccc(C(N)=O)cc1N	7.81%	–
CCN(CC)CCOC(=O)C1(c2ccccc2)CCCC1	20.9%	–
C=CC(=O)OCC(C)OCC(C)OCC(C)OC(=O)C=C (stereo not given)	–	24.3 µM (active)
C1CCC2OC2C1 (stereo not given)	10.7% [at 95.3 µM]	–
Cc1cccc(Oc2ccccc2)c1	21.6%	–
CC(C)CC=O	11.1%	–
CCOc1nc2cccc(C(=O)O)c2n1Cc1ccc(-c2ccccc2-c2nn[nH]n2)cc1	–	29.8 µM (active)
COc1ccc(C(C)=O)cc1	16.5% [at 95.3 µM]	–
CC(C)NCC(O)c1cc(O)cc(O)c1 (stereo not given)	16.1%	–
Cn1c(N)nc2nc[nH]c2c1=O	-7.71%	–
O=[N+]([O-])c1cc[n+]([O-])cc1	-9.56%	–
COCCCCCCCCOCCC[Si](C)(O[Si](C)(C)C)O[Si](C)(C)C	-9.05%	–
Oc1ccc(Sc2ccc(O)cc2)cc1	-13.4%	–
SC1CCCC1	11.9%	–
COC(=O)C(C)=O	6.14% [at 95.3 µM]	–
O=c1c2ccccc2nnn1CCl	15.2%	–

Compound	activity change, negative = cytotoxicity	Potency
CN(C)CCCNCCCN	-15.3%	–
CCCCOCCOCCOCCOCCO	-5.65%	–
Cc1ncsc1CCO	10.3%	–
ClC(Cl)(Cl)c1ccc(C(Cl)(Cl)Cl)cc1	12.9%	–
CCC(=O)OC(C)(C)C1CC=C(C)CC1 (stereo not given)	2.42%	–
CN(C(=O)CCCOc1ccc2[nH]c(=O)ccc2c1)C1CCCCC1	11.7%	–
CCOC(=O)[C@H](CCc1ccccc1)N[C@H]1CCc2ccccc2N(CC(=O)O)C1=O	-25.1%	–
CC(=O)OCCc1ccccc1	21%	–
CCCCCCCCCO	17.6%	–
O=C(O)COC(=O)Cc1ccccc1Nc1c(Cl)cccc1Cl	-19.9% [at 39.1 µM]	–
Cc1ccc(C(=O)C(C)CN2CCCCC2)cc1 (stereo not given)	–	inactive
S=C(S)NCCNC(=S)S	18.2%	–
CC(=O)N(O)CCCCCNC(=O)CCC(=O)N(O)CCCCCNC(=O)CCC(=O)N(O)CCCCCN	15.5% [at 39.1 µM]	–
CCCCCCCCCCCCC(=O)O	10.3% [at 95.3 µM]	–
C=CC(C)(CCC=C(C)C)OC(=O)c1ccccc1 (stereo not given)	7.54%	–
CCN(CC)CCc1nc(-c2ccccc2)no1	-12.6% [at 39.1 µM]	–
CC[C@@H]1C[C@H](N(Cc2cc(C(F)(F)F)cc(C(F)(F)F)c2)C(C)=O)c2cc(C(F)(F)F)ccc2N1C(=O)OC(C)C	-11.9%	–
CN1CCC(=C2c3ccccc3C=Cc3ccccc32)CC1	12%	–
CCCCCCCCCCCCCCCC(=O)OC/C=C(C)/C=C/C=C(C)/C=C/C1=C(C)CCCC1(C)C	–	inactive
NC(N)=N/N=C/c1c(Cl)cccc1Cl	14.8%	–

— PubChem BioAssay (Tox21)
